These results are taken from PubChem BioAssay (NCATS).

Each structure is given as a SMILES string. Several values for one entry are separate records, joined by “and”; a condition that tells them apart may be missing. Equal values may be shown once. Results filed as inconclusive are left out. Some compounds were tested as several samples or in several runs, with calls that do not always agree. Activity calls are given as the source filed them. The call rests on the fitted dose curve; in most records, active means well fitted curve in the direction sought with a large enough effect; inconclusive means small, poorly fitted or top-dose-only effect, or another doubt; inactive means no such curve, though single readings can be large; an effect the other way counts as inactive or inconclusive.

Assay [1] is described as follows: Viability qHTS for spleen associated tyrosine kinase inhibitor (SYKi) naive MV4-11 cells (AID 1963823). Further: nearly all actives have a fitted effect of over 40% in size. The procedure, abridged:
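CellTiter-Glo luminescence, 10 min room-temperature incubation, gave viability. Cells: naive MV4-11 (500/well), treated 72 hr at 37 C, 5% CO2.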

The nature of assay [2]: Quantitative highthroughput screen to assess conditional lethalithy of NOMO1 cells grown in RPMI1640 with untreated serum (RPMI+s) (AID 1963876). Further: nearly all actives have a fitted effect of over 35% in size.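 On Viability: 100% = DMSO wells and 0% = empty wells without cells.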 The method, boiled down:
(§1)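 Each medium arm—HPLM with 10% dialyzed FBS, or RPMI1640 with 5 mM glucose and 10% untreated or dialyzed FBS—was screened against an 11-point, 3-fold compound titration for 48 h at 37 °C, with CellTiter-Glo luminescence as endpoint.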

Assay [3] in a line: Quantitative highthroughput screen to assess conditional lethalithy of NOMO1 cells grown in RPMI1640 with dialyzed fetal bovine serum (RPMI+ds) (AID 1963877). Further: nearly all actives have a fitted effect of over 30% in size.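 On Viability: series mostly up to about 46 µM; 100% = DMSO control wells and 0% = empty wells.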 The method, boiled down: as §1
Assay [4] can be described thus: Quantitative highthroughput screen to assess conditional lethalithy of NOMO1 cells grown in Human Plasma-Like Medium with dialyzed fetal bovine serum (HPLM+ds) (AID 1963878). Further: nearly all actives have a fitted effect of over 35% in size.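 On Viability: 100% = DMSO wells and 0% = empty wells on each plate.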 The method, boiled down:
as §1

A short description of assay [5]: Quantitative highthroughput screen to assess conditional lethalithy of P12 Ichikawa cells grown in Human Plasma-Like Medium with dialyzed fetal bovine serum (HPLM+ds) (AID 1963879). Further: nearly all actives have a fitted effect of over 35% in size. On Viability: series mostly up to about 46 µM. Conditions: Potency: viability. The procedure, abridged:
as §1

Assay [6] is described as follows: Quantitative highthroughput screen to assess conditional lethalithy of P12 Ichikawa cells grown in RPMI1640 with untreated serum (RPMI+s) (AID 1963881). Further: nearly all actives have a fitted effect of over 35% in size.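 On Viability: series mostly up to about 46 µM; 100% = DMSO wells and 0% = empty wells without cells.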 Conditions: Potency: viability. The method, boiled down: as §1
Assay [7] in a line: Quantitative highthroughput screen to assess conditional lethalithy of SEM cells grown in Human Plasma-Like Medium with dialyzed fetal bovine serum (HPLM+ds) (AID 1963882). Further: nearly all actives have a fitted effect of over 35% in size. On Viability: series mostly up to about 46 µM. The procedure, abridged: as §1
A short description of assay [8]: Quantitative highthroughput screen to assess conditional lethalithy of SEM cells grown in RPMI1640 with unreated serum (RPMI+s) (AID 1963883). Further: nearly all actives have a fitted effect of over 35% in size.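 On Viability: 100% = DMSO wells and 0% = empty wells without cells.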 The method, boiled down: as §1
Assay [9] can be described thus: Quantitative highthroughput screen to assess conditional lethalithy of P12 Ichikawa cells grown in RPMI1640 with dialyzed fetal bovine serum (RPMI+ds) (AID 1963880). Further: nearly all actives have a fitted effect of over 35% in size.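 On Viability: 100% = DMSO wells and 0% = empty wells on each plate.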 The following applies: Potency: P12-Ichikawa viability. The procedure, abridged: as §1
Assay [10] in a line: Quantitative highthroughput screen to assess conditional lethalithy of SEM cells grown in RPMI1640 with dialyzed fetal bovine serum (RPMI+ds) (AID 1963884). Further: nearly all actives have a fitted effect of over 35% in size.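 On Viability: series mostly up to about 46 µM; 100% = DMSO control wells and 0% = empty wells without cells.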 The procedure, abridged:
as §1

A short description of assay [11]: Cellular viability qHTS for adrenocortical cancer (ACC) cell line SW-13 (AID 1963989). Further: nearly all actives have a fitted effect of over 65% in size.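 On activity (max response): cells grown in serum-free medium with ITS supplement; on the % scale 0 is the no-effect control and ±100 the full control effect.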 Conditions: SW-13 ACC cells viability, CellTiter-Glo, 48 h; activity (max response): stronger effect = lower value. The procedure, abridged:
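Here, serum-free SW-13 cultures were dosed up to 46 uM. Following 48 h, ATP-dependent luminescence (CellTiter-Glo) reported viable cells, and logistic modeling produced IC50 values.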

A short description of assay [12]: Cellular viability qHTS for adrenocortical cancer (ACC) cell line NCI-H295R (AID 1963990). Further: nearly all actives have a fitted effect of over 60% in size. The method, boiled down:
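Viability of NCI-H295R after 48 h of treatment (final up to 46 uM) measured through cellular ATP luminescence.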
Potency means the concentration at half of the fitted maximal effect.

Turning to `COc1cc2ncnc(Nc3cccc(Br)c3)c2cc1OC`, in assay [1], the Potency was 4.68 µM (active). Moreover, the Potency entry in assay [2], in assay [3], in assay [4], in [5], in assay [6] and in [7] was “inactive” each time. Also, in assay [8], the Potency entry is “inactive”.

For `O=C(NCCS(=O)(=O)c1ccc(C(F)(F)F)cn1)c1ccc(Cl)cc1`, the Potency entry in assay [1], in [2], in assay [3], in assay [4], in [5] and in assay [9] was “inactive” throughout. Further, the Potency entry in [6], in [7], in assay [8], in [10] and in assay [12] was “inactive” in each case. Further, in assay [11], the activity (max response) was 0.68% (inactive).

For the compound `CCOC(=O)C1=C(N)Oc2ccc(Br)cc2C1C(C#N)C(=O)OCC` (stereo not drawn), the Potency in assay [1] was 13.2 µM (active) and inactive. Besides, the Potency entry in assay [2], in assay [3], in assay [4], in assay [6], in assay [7] and in [12] was “inactive” in each case.

On to `CCCCC(CC)COC(=O)C(C#N)=C(c1ccccc1)c1ccccc1` (stereo not drawn), for which the Potency in [1] is 26.6 µM (active). For the same compound, the Potency result in [2], in [3], in assay [4], in [5], in [9] and in [6] was “inactive” each time. The Potency entry in [7], in assay [8], in assay [10] and in assay [12] was “inactive” in each case. Besides, the activity (max response) in [11] is 0.298% (inactive) and -14.7% (inactive).

As to `Cc1ccc(NC(=O)C2(c3ccc4c(c3)OC(F)(F)O4)CC2)nc1-c1cccc(C(=O)O)c1`, the Potency result in [1] and in [12] was “inactive” throughout. Besides, the Potency was 0.166 µM (active) in assay [2]; 0.209 µM (active) in assay [3]; 0.187 µM (active) in assay [4]; 0.187 µM (active) in assay [5]; 0.187 µM (active) in [9]; 0.148 µM (active) in [6]. The results for the Potency in assay [7], in assay [8] and in assay [10] were 0.0935 µM (active), 0.0743 µM (active) and 0.0833 µM (active), respectively. Further, the activity (max response) in assay [11] is 4.62% (inactive).

Turning to `CC(=O)[C@H]1CC[C@H]2[C@@H]3CC=C4C[C@@H](O)CC[C@]4(C)[C@H]3CC[C@]12C`, the Potency in assay [1] is 5.96 µM (active). Besides, the Potency result in assay [2], in assay [3], in [4], in assay [5], in assay [9] and in [6] was “inactive” throughout. For the same compound, the Potency entry in [7], in assay [8], in assay [10] and in assay [12] was “inactive” throughout. Moreover, the activity (max response) in [11] was 14.9% (inactive) and 3.3% (inactive).

As to `COC(=O)C1=C(C)NC(C)=C(C(=O)OCCN2CCN(C(c3ccccc3)c3ccccc3)CC2)C1c1cccc([N+](=O)[O-])c1` (stereo not drawn), the Potency in assay [1] is 11.9 µM (active); in assay [11] it was 4.47 µM (active); in assay [12] it was 3.98 µM (active). For the same compound, the Potency entry in assay [2], in [3], in assay [4], in assay [5], in [9] and in assay [6] was “inactive” in each case. Besides, the Potency entry in assay [7], in assay [8] and in assay [10] was “inactive” in each case.

For the compound `COCCCOc1cc(C[C@@H](C[C@H](N)[C@@H](O)C[C@H](C(=O)NCC(C)(C)C(N)=O)C(C)C)C(C)C)ccc1OC`, the Potency entry in assay [1], in assay [2], in [3], in assay [4], in [5] and in assay [9] was “inactive” in each case. For the same compound, the Potency entry in assay [6], in assay [7], in assay [8], in [10] and in assay [12] was “inactive” in each case. Besides, the activity (max response) in [11] was 6.05% (inactive).

For the compound `c1cc(CN2CCCNCCNCCCNCC2)ccc1CN1CCCNCCNCCCNCC1`, the Potency entry in assay [1], in assay [2], in assay [3], in [4], in [5] and in assay [9] was “inactive” in each case. Also, the Potency result in assay [6], in [7], in assay [8], in assay [10] and in assay [12] was “inactive” in each case.

In the case of `CC(C)C[C@H](NC(=O)[C@@H](NC(=O)c1cccc(-c2ccccc2)n1)[C@@H](C)O)B(O)O`, the Potency in assay [1] is 14.6 nM (active) and 25.7 nM (active); in [2], 0.0743 µM (active); in assay [3], 0.105 µM (active); in [4] it was 0.0662 µM (active); in assay [5], 0.0526 µM (active); in [6], 0.0372 µM (active). The Potency in [7] was 0.0148 µM (active); in assay [8], 0.0132 µM (active); in assay [10], 0.0148 µM (active); in [11] it was 0.285 µM (active); in [12], 0.18 µM (active).

For the compound `COc1nc(C)cnc1NS(=O)(=O)c1cccnc1-c1ccc(-c2nnco2)cc1`, the Potency entry in [1], in assay [2], in assay [3], in assay [4], in [5] and in assay [6] was “inactive” each time. The Potency entry in [7], in [8], in assay [10] and in assay [12] was “inactive” in each case. For the same compound, the activity (max response) in [11] was 3.93% (inactive).

Take `CC1(C)Cc2c(sc(NC(=S)NC(=O)c3ccccc3)c2C(=O)O)CO1`: the Potency in [1] was 14.8 µM (active). For the same compound, the Potency entry in assay [2], in assay [3], in assay [4], in [5], in [9] and in assay [6] was “inactive” in each case. In addition, the Potency result in assay [7], in assay [8], in assay [10] and in [12] was “inactive” in each case. For the same compound, in assay [11], the activity (max response) was 11% (inactive).

With `CCOC(=O)C=C[C@H](C[C@@H]1CCNC1=O)NC(=O)[C@@H](CC(=O)[C@@H](NC(=O)c1cc(C)on1)C(C)C)Cc1ccc(F)cc1`, the Potency result in assay [1], in [2], in assay [3], in assay [4], in assay [5] and in [9] was “inactive” throughout. Also, the Potency entry in assay [6], in [7], in assay [8], in assay [10] and in assay [12] was “inactive” each time. In addition, the activity (max response) in [11] was -3.62% (inactive).

In the case of `CCC[C@H]1C[C@H](C(=O)N[C@@H]([C@@H]2O[C@@H](SC)[C@@H](O)[C@@H](O)[C@@H]2O)[C@H](C)Cl)N(C)C1`, the Potency result in [1], in assay [2], in assay [3], in [4], in assay [7] and in assay [8] was “inactive” in each case. For the same compound, in assay [10], the Potency result was “inactive”.

With `O=C1CCCC(=O)C1C(=O)c1ccc(C(F)(F)F)cc1[N+](=O)[O-]`, the Potency entry in [1], in assay [2], in [3], in [4], in assay [5] and in assay [9] was “inactive” in each case. In addition, the Potency entry in assay [6], in assay [8], in assay [10] and in assay [12] was “inactive” each time. In addition, the activity (max response) in [11] is 6.97% (inactive).

Take `Cc1ncc([N+](=O)[O-])n1CC(C)O` (stereo not drawn): the Potency result in assay [1], in [2], in [3], in [4], in [5] and in [9] was “inactive” each time. Moreover, the Potency result in assay [6] and in assay [12] was “inactive” throughout. The activity (max response) in assay [11] was -11% (inactive).

In the case of `Cc1c(CCOc2ccc(C(=O)O)cc2)c2cc(Cl)ccc2n1C(c1ccccc1)c1ccccc1`, the Potency result in assay [1], in assay [2], in assay [3], in assay [4], in [9] and in assay [6] was “inactive” throughout. In addition, the Potency result in assay [7], in assay [8], in [10] and in assay [12] was “inactive” throughout. Also, the Potency in assay [5] is 14.8 µM (active). Further, the activity (max response) in assay [11] is -0.782% (inactive).
